# Experimental data from the supplement of paper PMC10849652.
# The full data set covers some 8,800 targets. This sample favours those with a hit. About 0.5% of all pairs of compound and target were hits. Values without a mark were called inactive.
# Experiments:
# Test in all cases: log2 fold change, soluble protein after heating vs DMSO (PISA); higher = thermal stabilisation; K562 lysate, 10 uM; active = over 0.2 and 3.5 SD of the protein, either way, in both replicates (recomputed)
# nilotinib = compound: Cc1cn(-c2cc(NC(=O)c3ccc(C)c(Nc4nccc(-c5cccnc5)n4)c3)cc(C(F)(F)F)c2)cn1 [nilotinib]
# Summary of the method: (§1)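 K562 pellets were dounce-homogenised in PBS pH 7.4 with 1 mM MgCl2, and the crude extract at 1 mg/mL protein was treated with 10 μM compound for 30 min. Aliquots were heated for 3 min across 48°C-58°C, pooled, and brought to 0.5% NP-40 at 4°C; soluble protein was the supernatant after 21,000xg for 90 min. Soluble protein was quantified by TMTpro 16plex LC-MS/MS with channel sums equalised, and reported as log2 fold change in thermal stability against DMSO controls, with values from duplicates.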
# [1] = compound: Cc1nc(Nc2n[nH]c3c2CN(C(=O)N[C@H](CN(C)C)c2ccccc2)C3(C)C)c2sccc2n1
# Summary of the method: as §1
# dasatinib = compound: Cc1nc(Nc2ncc(C(=O)Nc3c(C)cccc3Cl)s2)cc(N2CCN(CCO)CC2)n1 [dasatinib]
# Summary of the method: as §1
# [2] = compound: Cc1ncc(-c2ccnc(Nc3ccc(S(C)(=O)=O)cc3)n2)n1C(C)C
# Summary of the method: as §1
# [3] = compound: Cn1cc(-c2ccc3c(c2)CCN3C(=O)Cc2cccc(C(F)(F)F)c2)c2c(N)ncnc21
# Summary of the method: as §1
# quisinostat = compound: Cn1cc(CNCC2CCN(c3ncc(C(=O)NO)cn3)CC2)c2ccccc21 [quisinostat]
# Summary of the method: as §1
# tipifarnib = compound: Cn1cncc1[C@@](N)(c1ccc(Cl)cc1)c1ccc2c(c1)c(-c1cccc(Cl)c1)cc(=O)n2C [tipifarnib]
# Summary of the method: as §1
# [4] = compound: NC(=O)Nc1cc(-c2cccc(F)c2)sc1C(=O)N[C@H]1CCCNC1
# Summary of the method: as §1
# [5] = compound: NC(=O)c1cnc(N[C@@H]2CCCC[C@@H]2N)nc1Nc1cccc(-n2nccn2)c1
# Summary of the method: as §1
# [6] = compound: NC1(c2ccc(-c3nc4ccn5c(=O)[nH]nc5c4cc3-c3ccccc3)cc2)CCC1
# Summary of the method: as §1
# UniProt Q08426, sequence (Q08426 whole entry, looked up): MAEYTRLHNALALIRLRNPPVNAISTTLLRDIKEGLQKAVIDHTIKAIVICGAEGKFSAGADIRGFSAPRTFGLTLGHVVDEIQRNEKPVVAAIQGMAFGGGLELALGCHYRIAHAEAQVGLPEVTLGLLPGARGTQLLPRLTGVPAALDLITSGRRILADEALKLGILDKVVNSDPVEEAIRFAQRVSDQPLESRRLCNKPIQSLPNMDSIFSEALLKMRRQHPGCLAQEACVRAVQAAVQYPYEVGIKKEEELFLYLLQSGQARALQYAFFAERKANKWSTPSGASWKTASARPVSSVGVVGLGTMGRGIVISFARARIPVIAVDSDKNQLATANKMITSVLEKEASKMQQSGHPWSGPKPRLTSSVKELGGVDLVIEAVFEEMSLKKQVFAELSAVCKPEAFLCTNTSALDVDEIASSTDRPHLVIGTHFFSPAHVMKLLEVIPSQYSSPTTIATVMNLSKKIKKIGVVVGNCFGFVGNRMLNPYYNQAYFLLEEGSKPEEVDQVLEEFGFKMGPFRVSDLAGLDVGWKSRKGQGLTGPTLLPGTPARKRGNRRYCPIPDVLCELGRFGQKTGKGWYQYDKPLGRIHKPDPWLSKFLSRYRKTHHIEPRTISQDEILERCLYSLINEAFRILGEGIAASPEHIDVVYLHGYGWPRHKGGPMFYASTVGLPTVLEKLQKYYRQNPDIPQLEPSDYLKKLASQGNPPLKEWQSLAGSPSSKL
# UniProt P54852, sequence (P54852 whole entry, looked up): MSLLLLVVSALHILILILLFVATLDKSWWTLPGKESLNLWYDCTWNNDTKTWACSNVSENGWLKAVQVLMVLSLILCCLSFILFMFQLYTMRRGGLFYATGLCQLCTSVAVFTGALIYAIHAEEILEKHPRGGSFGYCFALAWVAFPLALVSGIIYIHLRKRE
# UniProt Q96I24, sequence (Q96I24 whole entry, looked up): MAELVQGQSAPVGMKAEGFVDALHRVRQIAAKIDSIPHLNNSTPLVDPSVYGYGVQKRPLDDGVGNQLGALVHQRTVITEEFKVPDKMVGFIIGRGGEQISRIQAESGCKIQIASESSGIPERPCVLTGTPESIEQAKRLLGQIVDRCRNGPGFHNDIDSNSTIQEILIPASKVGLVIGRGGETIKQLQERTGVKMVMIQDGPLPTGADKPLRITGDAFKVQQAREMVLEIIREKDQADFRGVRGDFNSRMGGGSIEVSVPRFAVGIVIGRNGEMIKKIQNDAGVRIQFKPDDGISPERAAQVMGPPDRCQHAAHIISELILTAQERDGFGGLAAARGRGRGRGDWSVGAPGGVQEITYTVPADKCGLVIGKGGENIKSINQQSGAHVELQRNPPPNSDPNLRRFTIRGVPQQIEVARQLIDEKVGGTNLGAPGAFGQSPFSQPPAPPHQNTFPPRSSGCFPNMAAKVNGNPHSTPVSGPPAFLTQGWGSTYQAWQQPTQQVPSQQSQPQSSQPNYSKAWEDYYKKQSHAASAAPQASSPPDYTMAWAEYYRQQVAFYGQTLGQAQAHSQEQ
# UniProt Q9UK97, sequence (Q9UK97 whole entry, looked up): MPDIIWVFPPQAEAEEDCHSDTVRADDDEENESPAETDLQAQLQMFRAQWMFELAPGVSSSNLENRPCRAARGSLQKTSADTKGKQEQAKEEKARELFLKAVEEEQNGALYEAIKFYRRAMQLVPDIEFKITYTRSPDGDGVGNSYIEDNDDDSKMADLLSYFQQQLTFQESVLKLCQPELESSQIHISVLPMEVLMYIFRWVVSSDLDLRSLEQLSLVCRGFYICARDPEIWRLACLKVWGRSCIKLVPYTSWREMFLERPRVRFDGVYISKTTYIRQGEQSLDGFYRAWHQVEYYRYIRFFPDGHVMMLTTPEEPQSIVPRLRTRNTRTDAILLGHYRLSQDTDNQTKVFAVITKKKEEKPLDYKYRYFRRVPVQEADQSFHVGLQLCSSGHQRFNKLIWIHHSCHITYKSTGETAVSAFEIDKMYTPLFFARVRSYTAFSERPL
# UniProt Q9UJY4, sequence (Q9UJY4 whole entry, looked up): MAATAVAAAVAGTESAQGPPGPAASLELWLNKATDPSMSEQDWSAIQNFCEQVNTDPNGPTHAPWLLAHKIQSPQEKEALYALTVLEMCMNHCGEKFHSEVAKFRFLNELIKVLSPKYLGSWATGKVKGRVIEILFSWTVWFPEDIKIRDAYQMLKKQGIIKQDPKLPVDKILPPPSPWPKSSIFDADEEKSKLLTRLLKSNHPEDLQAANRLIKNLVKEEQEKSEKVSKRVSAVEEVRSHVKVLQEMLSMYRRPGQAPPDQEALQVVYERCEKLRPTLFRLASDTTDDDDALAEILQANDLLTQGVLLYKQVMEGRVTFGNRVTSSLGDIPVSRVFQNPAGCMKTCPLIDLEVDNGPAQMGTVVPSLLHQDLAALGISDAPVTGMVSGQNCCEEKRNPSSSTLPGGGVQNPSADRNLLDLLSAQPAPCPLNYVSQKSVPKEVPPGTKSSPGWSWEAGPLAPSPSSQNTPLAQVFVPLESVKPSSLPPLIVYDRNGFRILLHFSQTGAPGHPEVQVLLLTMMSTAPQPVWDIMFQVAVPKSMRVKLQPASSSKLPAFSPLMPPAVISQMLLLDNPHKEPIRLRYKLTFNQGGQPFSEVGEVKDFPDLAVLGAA
# UniProt Q8TB52, sequence (Q8TB52 whole entry, looked up): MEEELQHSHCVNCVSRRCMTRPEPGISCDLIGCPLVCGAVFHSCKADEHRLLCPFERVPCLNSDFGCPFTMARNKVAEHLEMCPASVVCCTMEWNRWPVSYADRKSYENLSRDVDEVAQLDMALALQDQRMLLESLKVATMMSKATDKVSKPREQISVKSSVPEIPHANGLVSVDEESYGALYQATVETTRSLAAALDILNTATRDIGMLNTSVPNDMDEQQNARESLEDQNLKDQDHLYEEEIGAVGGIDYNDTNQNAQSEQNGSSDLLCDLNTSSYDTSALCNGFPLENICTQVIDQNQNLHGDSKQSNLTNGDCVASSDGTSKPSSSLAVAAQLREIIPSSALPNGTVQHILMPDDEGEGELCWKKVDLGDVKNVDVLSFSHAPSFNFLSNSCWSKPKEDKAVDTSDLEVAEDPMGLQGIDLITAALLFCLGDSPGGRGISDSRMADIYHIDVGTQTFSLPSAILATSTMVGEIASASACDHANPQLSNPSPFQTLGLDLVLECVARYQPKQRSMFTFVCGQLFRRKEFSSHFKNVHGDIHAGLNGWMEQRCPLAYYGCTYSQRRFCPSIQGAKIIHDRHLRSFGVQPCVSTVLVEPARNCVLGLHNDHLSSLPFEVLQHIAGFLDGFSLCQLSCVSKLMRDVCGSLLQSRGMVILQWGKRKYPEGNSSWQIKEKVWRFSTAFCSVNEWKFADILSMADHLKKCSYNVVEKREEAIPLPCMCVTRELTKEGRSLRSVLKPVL
# UniProt Q96PY5, sequence (Q96PY5 whole entry, looked up): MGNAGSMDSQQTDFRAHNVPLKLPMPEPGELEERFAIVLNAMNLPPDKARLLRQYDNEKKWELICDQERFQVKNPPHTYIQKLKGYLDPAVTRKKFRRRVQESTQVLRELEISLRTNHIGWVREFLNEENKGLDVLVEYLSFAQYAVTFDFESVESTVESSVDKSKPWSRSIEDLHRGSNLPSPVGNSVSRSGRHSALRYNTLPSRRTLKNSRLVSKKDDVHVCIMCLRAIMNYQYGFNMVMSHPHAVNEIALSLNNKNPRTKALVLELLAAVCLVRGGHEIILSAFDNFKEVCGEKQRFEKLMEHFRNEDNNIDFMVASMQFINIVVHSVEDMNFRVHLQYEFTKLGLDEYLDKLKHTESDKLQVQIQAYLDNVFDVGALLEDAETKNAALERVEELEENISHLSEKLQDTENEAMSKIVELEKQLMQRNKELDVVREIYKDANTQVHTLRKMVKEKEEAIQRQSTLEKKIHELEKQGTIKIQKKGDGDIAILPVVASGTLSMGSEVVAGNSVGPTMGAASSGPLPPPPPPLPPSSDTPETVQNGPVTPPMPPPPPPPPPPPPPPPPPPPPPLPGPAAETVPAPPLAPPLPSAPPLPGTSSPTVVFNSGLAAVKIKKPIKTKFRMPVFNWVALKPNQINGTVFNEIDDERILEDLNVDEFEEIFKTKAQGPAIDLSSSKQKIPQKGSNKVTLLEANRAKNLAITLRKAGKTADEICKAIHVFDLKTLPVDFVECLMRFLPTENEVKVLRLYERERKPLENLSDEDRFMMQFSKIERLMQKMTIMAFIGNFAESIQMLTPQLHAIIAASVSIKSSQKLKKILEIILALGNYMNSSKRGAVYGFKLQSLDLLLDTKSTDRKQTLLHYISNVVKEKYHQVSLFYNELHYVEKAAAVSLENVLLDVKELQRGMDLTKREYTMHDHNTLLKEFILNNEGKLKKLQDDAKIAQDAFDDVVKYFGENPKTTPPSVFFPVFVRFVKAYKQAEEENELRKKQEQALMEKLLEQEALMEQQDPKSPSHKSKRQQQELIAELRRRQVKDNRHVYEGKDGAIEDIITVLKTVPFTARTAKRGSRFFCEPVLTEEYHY
# UniProt O14772, sequence (O14772 whole entry, looked up): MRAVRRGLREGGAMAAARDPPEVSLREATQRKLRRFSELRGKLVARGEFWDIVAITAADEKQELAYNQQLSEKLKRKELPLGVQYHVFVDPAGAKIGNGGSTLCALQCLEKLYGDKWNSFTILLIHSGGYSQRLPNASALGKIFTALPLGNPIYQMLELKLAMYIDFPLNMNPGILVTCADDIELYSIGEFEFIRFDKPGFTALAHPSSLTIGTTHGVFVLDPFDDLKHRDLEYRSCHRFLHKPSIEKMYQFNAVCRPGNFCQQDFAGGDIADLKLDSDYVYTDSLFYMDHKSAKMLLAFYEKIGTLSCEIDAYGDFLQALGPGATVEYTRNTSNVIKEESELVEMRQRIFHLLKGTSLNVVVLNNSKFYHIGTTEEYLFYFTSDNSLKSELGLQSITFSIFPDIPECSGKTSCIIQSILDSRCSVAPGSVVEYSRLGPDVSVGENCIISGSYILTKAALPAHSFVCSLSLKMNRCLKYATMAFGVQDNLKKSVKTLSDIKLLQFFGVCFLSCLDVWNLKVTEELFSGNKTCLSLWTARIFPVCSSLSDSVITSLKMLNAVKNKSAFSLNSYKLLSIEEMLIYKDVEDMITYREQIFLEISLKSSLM
Target,log2 fold change (nilotinib),log2 fold change [1],log2 fold change (dasatinib),log2 fold change [2],log2 fold change [3],log2 fold change (quisinostat),log2 fold change (tipifarnib),log2 fold change [4],log2 fold change [5],log2 fold change [6]
FBXO30 (UniProt Q8TB52),0.015,-0.032,0.012,0.067,0.02,0.001,0.012,-0.008,-0.017,0.005
FAM118B (UniProt Q9BPY3),-0.018,0.002,-0.039,-0.009,-0.008,-0.06,-0.015,0.021,0.032,-0.007
FAM76B (UniProt Q5HYJ3),-0.044,0.019,0.093,-0.004,0.005,-0.028,-0.019,-0.032,-0.026,-0.07
GGA2 (UniProt Q9UJY4),-0.028,-0.047,-0.043,0,0.032,-0.022,-0.003,0.066,0.043,0.001
DYRK1A (UniProt Q13627),-0.018,0.062,-0.021,0.031,0.033,-0.026,-0.06,0.072,-0.01,-0.013
EPN2 (UniProt O95208),-0.001,0.01,-0.011,0.017,0.054,-0.016,-0.07,0.021,0.01,-0.016
EHHADH (UniProt Q08426),-0.048,-0.091,-0.011,0.045,-0.047,-0.072,0.052,-0.003,0.025,0.097
EWSR1 isoform 5 (UniProt Q01844),-0.766 (active),0.019,0.004,0.036,-0.049,-0.025,0.082,0.013,-0.002,0.024
EP400 isoform 5 (UniProt Q96L91),-0.05,-0.04,0.001,-0.025,-0.005,-0.014,0.04,0.012,0.019,-0.003
ERLIN1 (UniProt O75477),0.011,-0.031,-0.01,-0.034,0.033,0.107,0.049,-0.047,-0.009,0.035
EIF2B4 (UniProt Q9UI10),0.053,-0.005,0.014,0.033,-0.022,0.02,0.016,0.022,0.039,-0.021
FPGT (UniProt O14772),-0.006,-0.004,-0.057,0.029,-0.014,-0.105,-0.036,0.046,0.035,-0.03
EIF1 (UniProt P41567),0.126,0.084,0.001,0.142,-0.03,0.133,0,-0.018,-0.076,-0.032
FUBP3 (UniProt Q96I24),-0.201,-0.016,-0.094,0.012,0.01,-0.029,-0.009,0.043,-0.005,0.032
EMP3 (UniProt P54852),0.007,0.094,-0.046,0.02,-0.046,-0.144,0.031,0.013,-0.035,-0.008
"EED, A0A5F9ZI63",-0.019,0.035,-0.022,-0.005,-0.027,0,0.006,0.026,-0.006,-0.015
"ENO1, A0A2R8YEM5",-0.021,-0.017,-0.013,0.002,-0.021,-0.005,0.053,-0.026,0.002,-0.008
ELAVL1 isoform 2 (UniProt Q15717),-0.035,-0.014,-0.029,-0.009,0.037,-0.079,0.003,0.034,0.008,0.03
EXOC3 (UniProt O60645),-0.013,0.012,-0.06,0.039,0.021,-0.115,-0.018,0.063,0.005,-0.005
FASTKD5 (UniProt Q7L8L6),-0.072,0.032,-0.006,0.113,-0.027,-0.053,0.003,0.004,0.054,0.013
FADS3 (UniProt Q9Y5Q0),-0.091,0.216,0.102,0.166,-0.061,-0.019,-0.081,-0.008,-0.069,0.07
FXR1 (UniProt P51114),-0.139,0.031,0.028,-0.011,0.018,-0.057,-0.005,0.024,-0.001,-0.047
FMNL2 isoform 3 (UniProt Q96PY5),-0.1,-0.087,0.101,-0.018,-0.028,-0.1,-0.012,-0.047,0.002,-0.021
FARSA (UniProt Q9Y285),-0.006,0.017,-0.03,-0.003,0.001,-0.037,0.003,0.009,-0.015,-0.056
FBXO9 (UniProt Q9UK97),-0.076,0.003,0.059,0.02,0.021,-0.045,-0.092,0.177,0.127,0.127
ESRRA (UniProt P11474),-0.121,0.016,0.061,0.035,-0.096,-0.038,0.008,0.158,-0.016,0.016
EIF2D (UniProt P41214),-0.034,0.028,-0.027,-0.009,0.002,-0.064,0.024,0.04,0.008,-0.041
DSTN (UniProt P60981),0.01,0.012,-0.013,0.009,0.034,0.045,-0.005,-0.022,0.022,-0.008
GEMIN5 (UniProt Q8TEQ6),-0.003,-0.001,-0.046,0.001,0.037,-0.102,0.015,0.031,0.003,-0.027
DUS3L (UniProt Q96G46),0.008,-0.022,-0.019,-0.014,0.004,-0.098,-0.017,0.026,0,-0.021
